This is a sample that favours compounds with a hit; in the whole collection about 0.53% have one here.
TcdB GH inh: TcdB glycohydrolase inhibitors, primary screen, biochemical, single point, plate reader | Toxin B (Clostridioides difficile), P18177 | TcdB glycohydrolase enzymatic assay | inhibition, % at 9.99 µM | 350,000 compounds, 0.24% hits | AID 652162, 2013; in the data active = inhibition above about 10%
PrP 5UTR inh: inhibition of PrP 5' UTR reporter expression. inhibition, % (test concentration not listed). cell-based PrP 5' UTR mRNA reporter, plate reader. 340,000 compounds, 0.35% hits; in the data active = inhibition above about 52%; note: 0 = median of the neutral control wells
BioA inh: M. tuberculosis BioA enzyme inhibitors, primary screen, biochemical, plate reader, single point, HTS; 7,8-diaminopelargonic acid synthase BioA (Mycobacterium tuberculosis); purified M. tuberculosis BioA enzyme; inhibition, % at 9.99 µM; 360,000 compounds, 0.096% hits; in the data active = inhibition above about 40%; inconclusive = no clear call, values can overlap the other calls
Y pestis TopoI: Yersinia pestis topoisomerase I inhibitors, primary screen, biochemical, cleavage product accumulation, plate reader, single point. activity, % at 10 µM. DNA topoisomerase I (Yersinia pestis CO92). 360,000 compounds, 0.064% hits. Y. pestis Topo-I cleavage product accumulation; in the data active = activity above about 50%, passing the limit was not always enough; inconclusive = no clear call, values can overlap the other calls
PrP UTR cherry: prion 5' UTR mRNA inhibition, cherry-pick retest; shares compounds with PrP 5UTR inh; cell-based prion protein 5' UTR reporter, plate reader; inhibition, % at 2.5 µM; 1,100 compounds, 48% hits; AID 504592, 2011; in the data active = inhibition above about 54%; inconclusive = no clear call, values can overlap the other calls
Active calls of the source: *; i = inactive; ? = inconclusive; . = no result shown.

SMILES	TcdB GH inh	PrP 5UTR inh	BioA inh	Y pestis TopoI	PrP UTR cherry
CCNC(=O)N(CC)C[C@H]1N[C@@](C)(C(=O)OC)[C@H]2C(=O)N(C)C(=O)[C@@H]12	-6	-4	-1	-1	.
CCCCn1c(-c2cccc3ccccc23)nc2cc3[nH]c(=O)c(C(C)C)nc3cc21	0	-6	2	10	.
C[C@H]1CN([C@@H](C)CO)C(=O)Cc2cc(NS(=O)(=O)c3ccccc3)ccc2O[C@@H]1CN(C)C(=O)Nc1ccc(F)cc1	0	.	-4	.	.
COc1cccc(C(=O)O/N=C(\N)c2ccccn2)c1	1	52*	-1	-19	91*
CC1=Nc2cc(C(=O)NCC3CCCO3)ccc2Sc2ccc(C)cc21 (configuration not stated)	0	-35	-3	17	.
CCCCCCOc1ccc(N2C(=O)CC(S/C(N)=N/N=C(\C)c3cccs3)C2=O)cc1 (configuration not stated)	.	-25	-1	63*	.
CCOC(=O)c1ccc(NC(=O)Nc2ccon2)cc1	1	66*	.	0	79*
COc1cccc(NC(=O)Nc2cccc(C(=O)O)c2)c1	0	62*	.	2	63*
CC(=O)Nc1cc(C)ns1	0	69*	.	1	?
COc1ccc(-n2ncc3c(SCC(=O)N4CCN(c5ccccc5OC)CC4)ncnc32)cc1	.	64*	.	24	-26
C[C@@H](NC(=O)C[C@H]1CC[C@H]2[C@@H](COC[C@H](O)CN2C(=O)Nc2ccccc2)O1)c1ccccc1	0	.	-3	.	.
CCOC(=O)c1cccc(NC(=O)/C=C/c2ccc3c(c2)OCO3)c1	.	60*	.	1	22
CC(C)C(=O)Nc1ccc2c(c1)C(=O)N(C)[C@@H]1CC[C@@H](CC(=O)O)O[C@H]1CO2	-1	.	-2	.	.
CCCOc1ccccc1C1CC(=O)Nc2cc3c(cc21)OCCO3 (configuration not stated)	.	70*	-3	27	80*
C[C@@H]1CN([C@H](C)CO)C(=O)c2cc(-c3ccccc3F)cnc2O[C@H]1CN(C)C(=O)C1CCC1	-1	.	7	.	.
C[C@H](CO)N1C[C@H](C)[C@@H](CN(C)C(=O)NC2CCCCC2)Oc2ccc(NC(=O)Nc3ccc4c(c3)OCO4)cc2CC1=O	-1	.	2	.	.
COc1ccc(NC(=O)N2C[C@@H]3[C@H](c4ccccc42)[C@H](CO)N3Cc2ccccn2)cc1	-2	.	3	.	.
Cc1cc(NC(=O)c2ccc(Br)c([N+](=O)[O-])c2)no1	1	83*	-1	-5	-7
CN(Cc1ccccc1)C(=O)c1ccc(NC(=O)Cc2ccc(NC(=O)C3CCCN(C(=O)C4CC4)C3)cc2)cc1 (configuration not stated)	-1	86*	-1	23	-11
CC(=O)c1c(C)[nH]c(C(=O)CSc2nnc(N)s2)c1C	0	55*	.	-3	1
COCC(=O)N1[C@H](CO)[C@H](c2ccccc2)C12CN(C(=O)NC1CCCC1)C2	-1	.	.	.	.
Cc1ccc(/C([O-])=C(/C(=S)NCc2ccc3c(c2)OCO3)[n+]2ccc(N(C)C)cc2)c(C)c1	1	66*	.	-4	-10
CCCNC(=O)C[C@@H]1C[C@H]2c3cc(NC(=O)Nc4ccccc4)ccc3O[C@H]2[C@H](CO)O1	.	.	-1	.	.
CC(=O)O[C@H]1C(=O)[C@@]2(C)[C@H]([C@H](OC(=O)c3ccccc3)[C@]3(O)C[C@H](OC(=O)[C@H](O)[C@@H](NC(=O)c4ccccc4)c4ccccc4)C(C)=C1C3(C)C)[C@]1(OC(C)=O)CO[C@@H]1C[C@@H]2O	0	55*	2	31	88*
COc1ccccc1C1CC(=O)Oc2cc(OC)c(OC)c(OC)c21 (configuration not stated)	-2	92*	1	-5	-12
SMILES	TcdB GH inh	PrP 5UTR inh	BioA inh	Y pestis TopoI	PrP UTR cherry
COc1ccc(/C=C/C(=O)c2cc(F)ccc2OC(=O)c2ccccc2OC)cc1OC	3	47	.	7	?
CCCn1c(C)cc(C(=O)COc2ccc(C)nc2[N+](=O)[O-])c1C	1	-10	11	1	.
COc1cc(C2c3cc4c(cc3CC3COC(=O)C32)OCO4)cc(OC)c1O (configuration not stated)	-19	38	.	6	.
O=c1oc2ccccc2cc1-c1ccc(O)cc1	4	-77	.	6	.
CN1CCN(c2ccc(-c3ccc4ccccc4n3)cc2)CC1	3	92*	.	-6	91*
COc1ccc(CN(C)C[C@@H]2Oc3ccc(NC(=O)Nc4ccccc4)cc3CC(=O)N([C@H](C)CO)C[C@@H]2C)cc1	1	.	1	.	.
CC(=O)C[C@H](O)CC(=O)[C@H]1OC(=O)[C@H](C)CCCCc2ccccc21	1	66*	0	-7	-7
CC1(C)C(=O)N(CCN2CCC(C(=O)c3ccc(F)cc3)CC2)c2ccccc21	2	53*	1	18	-22
C[C@H]1CN([C@@H](C)CO)S(=O)(=O)c2ccc(C#Cc3ccncc3)cc2O[C@H]1CN(C)C(=O)C1CC1	5	.	-1	.	.
COc1cc(C(=O)NC2CCN(Cc3ccccc3)CC2)cc(Cl)c1OC	-1	-14	0	2	.
CC(=O)OCC12CC(OC(=O)CC(C)C)C(C)=CC1OC1C(O)C(OC(C)=O)C2(C)C12CO2 (configuration not stated)	1	91*	.	-7	93*
CCCSc1ccc2nc(-c3ccccc3)cn2c1	.	60*	.	15	75*
Cc1cc(-n2c(C)cc(C(=O)COc3ccc4ccc(=O)oc4c3)c2C)no1	.	-20	.	1	.
C[C@@H]1CN([C@H](C)CO)C(=O)c2cc(NS(=O)(=O)c3ccc(F)cc3)ccc2O[C@H]1CN(C)C(=O)Nc1ccc(C(F)(F)F)cc1	0	.	-1	.	.
O=C(N[C@@H]1CC[C@H](CCNC(=O)c2ccccc2F)O[C@@H]1CO)c1ccc2c(c1)OCO2	1	.	0	.	.
O=c1oc(-c2ccc([N+](=O)[O-])cc2)nc2ccccc12	5	-12	.	1	.
CO[C@@H]1CN(C)C(=O)c2cc(NC(=O)c3cc(C)on3)ccc2OC[C@H](C)N(C(C)=O)C[C@@H]1C	-1	.	-1	.	.
CCc1cc(/C(Cc2cscn2)=N\O)c(O)cc1O	.	-18	0	1	.
C[C@H]1CCCCO[C@@H](CN(C)Cc2ccc(C(F)(F)F)cc2)[C@@H](C)CN([C@@H](C)CO)C(=O)c2cc(NS(C)(=O)=O)ccc2O1	.	.	-1	.	.
CCN1CC(=O)N2[C@@H](CO)[C@H](c3ccc(Br)cc3)[C@@H]2C1	-1	.	.	.	.
Cc1cc(C(=O)CN2C(=O)c3ccccc3S2(=O)=O)c(C)n1C(C)C	3	60*	-2	13	64*
CC/C=C/CC(=O)N[C@@H](c1ccccc1)[C@@H](O)C(=O)O[C@H]1C[C@@]2(O)[C@@H](OC(=O)c3ccccc3)C3[C@](C)(C(=O)[C@H](OC(C)=O)C(=C1C)C2(C)C)[C@@H](O)C[C@H]1OC[C@@]31OC(C)=O (some centres not stated)	1	59*	0	17	85*

From PubChem
